# Legend:
# [1] = target: 5'-AMP-activated protein kinase catalytic subunit alpha-2 (Homo sapiens) (UniProt P54646); settings: at 1 µM
# [2] = target: T1, NUAK family SNF1-like kinase 1 (Homo sapiens) (UniProt O60285); settings: at 0.1 µM
# T1 sequence (whole entry): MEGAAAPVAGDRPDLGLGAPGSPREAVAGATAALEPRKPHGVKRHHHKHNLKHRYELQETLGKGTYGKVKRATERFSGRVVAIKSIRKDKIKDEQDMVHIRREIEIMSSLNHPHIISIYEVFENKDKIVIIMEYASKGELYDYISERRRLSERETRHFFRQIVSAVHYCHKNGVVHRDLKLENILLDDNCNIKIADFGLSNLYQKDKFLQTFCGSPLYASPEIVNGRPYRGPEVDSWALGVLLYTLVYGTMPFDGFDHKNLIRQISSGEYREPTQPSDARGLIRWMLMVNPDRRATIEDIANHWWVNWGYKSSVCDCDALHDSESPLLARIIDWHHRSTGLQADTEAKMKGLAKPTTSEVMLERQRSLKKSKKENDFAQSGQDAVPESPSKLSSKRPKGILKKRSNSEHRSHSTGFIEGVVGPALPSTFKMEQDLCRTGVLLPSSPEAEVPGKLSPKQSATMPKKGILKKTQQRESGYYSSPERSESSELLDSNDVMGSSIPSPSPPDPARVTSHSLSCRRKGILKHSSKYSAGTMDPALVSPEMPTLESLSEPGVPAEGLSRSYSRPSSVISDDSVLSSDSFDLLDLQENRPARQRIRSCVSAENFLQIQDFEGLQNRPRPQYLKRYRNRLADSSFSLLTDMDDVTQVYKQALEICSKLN
# [3] = target: T1, NUAK family SNF1-like kinase 1 (Homo sapiens); settings: at 1 µM
# [4] = target: T2, Serine/threonine-protein kinase BRSK1 (Homo sapiens) (UniProt Q8TDC3); settings: at 0.1 µM
# T2 sequence (whole entry): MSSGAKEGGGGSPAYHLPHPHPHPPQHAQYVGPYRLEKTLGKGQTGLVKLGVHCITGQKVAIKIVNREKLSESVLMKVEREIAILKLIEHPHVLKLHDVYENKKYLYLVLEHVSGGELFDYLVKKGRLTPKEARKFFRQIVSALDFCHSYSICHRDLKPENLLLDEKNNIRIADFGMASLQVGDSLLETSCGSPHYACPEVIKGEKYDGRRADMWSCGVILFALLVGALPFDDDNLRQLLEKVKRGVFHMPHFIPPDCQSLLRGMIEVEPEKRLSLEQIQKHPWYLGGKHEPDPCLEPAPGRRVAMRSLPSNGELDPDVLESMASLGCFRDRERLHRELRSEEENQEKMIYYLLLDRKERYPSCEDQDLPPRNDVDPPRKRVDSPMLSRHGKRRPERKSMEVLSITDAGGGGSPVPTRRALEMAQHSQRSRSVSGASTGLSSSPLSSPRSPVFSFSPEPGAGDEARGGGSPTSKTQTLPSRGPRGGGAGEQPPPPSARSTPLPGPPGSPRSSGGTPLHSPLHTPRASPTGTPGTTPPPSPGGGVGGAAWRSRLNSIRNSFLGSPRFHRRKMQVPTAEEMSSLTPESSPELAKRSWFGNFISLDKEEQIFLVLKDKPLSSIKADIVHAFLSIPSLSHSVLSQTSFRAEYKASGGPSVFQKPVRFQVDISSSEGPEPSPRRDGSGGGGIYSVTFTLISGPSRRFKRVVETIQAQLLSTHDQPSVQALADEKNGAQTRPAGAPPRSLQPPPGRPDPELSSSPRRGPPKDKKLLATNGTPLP
# [5] = target: T2, Serine/threonine-protein kinase BRSK1 (Homo sapiens); settings: at 1 µM
# [6] = target: T3, Serine/threonine-protein kinase BRSK2 (Homo sapiens) (UniProt Q8IWQ3); settings: at 0.1 µM
# T3 sequence (whole entry): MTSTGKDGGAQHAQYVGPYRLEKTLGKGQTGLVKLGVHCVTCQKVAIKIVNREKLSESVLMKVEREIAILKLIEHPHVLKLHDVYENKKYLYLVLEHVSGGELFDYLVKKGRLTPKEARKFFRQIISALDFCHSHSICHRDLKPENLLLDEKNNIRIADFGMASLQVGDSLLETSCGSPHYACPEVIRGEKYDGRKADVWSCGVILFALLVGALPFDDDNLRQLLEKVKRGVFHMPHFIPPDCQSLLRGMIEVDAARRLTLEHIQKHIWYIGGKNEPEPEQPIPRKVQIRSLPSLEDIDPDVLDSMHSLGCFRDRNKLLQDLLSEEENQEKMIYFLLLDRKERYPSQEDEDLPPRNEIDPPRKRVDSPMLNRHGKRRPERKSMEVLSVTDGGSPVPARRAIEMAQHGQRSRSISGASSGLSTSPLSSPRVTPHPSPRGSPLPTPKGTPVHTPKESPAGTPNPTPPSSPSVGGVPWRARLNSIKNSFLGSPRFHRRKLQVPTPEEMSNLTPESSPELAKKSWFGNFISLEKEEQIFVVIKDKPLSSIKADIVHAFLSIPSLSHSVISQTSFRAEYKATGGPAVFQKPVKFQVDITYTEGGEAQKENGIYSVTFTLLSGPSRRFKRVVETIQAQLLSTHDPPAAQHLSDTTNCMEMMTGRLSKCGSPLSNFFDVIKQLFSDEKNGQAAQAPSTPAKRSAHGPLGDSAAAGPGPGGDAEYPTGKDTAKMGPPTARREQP
# [7] = target: T3, Serine/threonine-protein kinase BRSK2 (Homo sapiens); settings: at 1 µM
# [8] = target: Calcium/calmodulin-dependent protein kinase type 1D (Homo sapiens) (UniProt Q8IU85); settings: at 0.1 µM
# Calcium/calmodulin-dependent protein kinase type 1D (Homo sapiens), sequence (Q8IU85 whole entry, looked up): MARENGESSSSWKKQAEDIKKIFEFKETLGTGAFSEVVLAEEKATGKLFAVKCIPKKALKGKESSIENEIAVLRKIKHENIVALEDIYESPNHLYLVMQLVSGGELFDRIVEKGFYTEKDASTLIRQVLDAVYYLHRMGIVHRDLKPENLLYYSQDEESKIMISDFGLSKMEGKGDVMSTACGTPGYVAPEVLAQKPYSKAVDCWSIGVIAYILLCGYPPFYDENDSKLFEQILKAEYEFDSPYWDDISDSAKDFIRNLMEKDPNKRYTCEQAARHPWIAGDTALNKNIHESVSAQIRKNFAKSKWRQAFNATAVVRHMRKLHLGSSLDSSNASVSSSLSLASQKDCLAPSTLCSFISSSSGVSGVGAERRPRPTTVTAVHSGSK
# [9] = target: Calcium/calmodulin-dependent protein kinase type 1D (Homo sapiens) (UniProt Q8IU85); settings: at 1 µM
# [10] = target: Calcium/calmodulin-dependent protein kinase type II subunit alpha (Homo sapiens) (UniProt Q9UQM7); settings: at 0.1 µM;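 note: reported values are averages (mean inhibition of CAMK2A)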
# Calcium/calmodulin-dependent protein kinase type II subunit alpha (Homo sapiens), sequence (Q9UQM7 whole entry): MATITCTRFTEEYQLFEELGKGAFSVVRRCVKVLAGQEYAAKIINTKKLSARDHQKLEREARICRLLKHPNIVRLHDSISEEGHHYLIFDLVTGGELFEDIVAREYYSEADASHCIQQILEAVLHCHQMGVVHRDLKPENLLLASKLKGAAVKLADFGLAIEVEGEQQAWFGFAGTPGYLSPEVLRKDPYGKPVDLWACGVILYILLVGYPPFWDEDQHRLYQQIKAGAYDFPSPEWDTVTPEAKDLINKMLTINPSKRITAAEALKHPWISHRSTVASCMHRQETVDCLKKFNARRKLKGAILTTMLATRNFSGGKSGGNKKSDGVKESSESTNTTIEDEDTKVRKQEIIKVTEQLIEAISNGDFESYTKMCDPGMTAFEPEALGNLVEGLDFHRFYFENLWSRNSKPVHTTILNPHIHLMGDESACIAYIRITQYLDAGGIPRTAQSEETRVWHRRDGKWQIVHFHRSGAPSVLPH
# 5'-AMP-activated protein kinase catalytic subunit alpha-2 (Homo sapiens), sequence (P54646 whole entry, looked up): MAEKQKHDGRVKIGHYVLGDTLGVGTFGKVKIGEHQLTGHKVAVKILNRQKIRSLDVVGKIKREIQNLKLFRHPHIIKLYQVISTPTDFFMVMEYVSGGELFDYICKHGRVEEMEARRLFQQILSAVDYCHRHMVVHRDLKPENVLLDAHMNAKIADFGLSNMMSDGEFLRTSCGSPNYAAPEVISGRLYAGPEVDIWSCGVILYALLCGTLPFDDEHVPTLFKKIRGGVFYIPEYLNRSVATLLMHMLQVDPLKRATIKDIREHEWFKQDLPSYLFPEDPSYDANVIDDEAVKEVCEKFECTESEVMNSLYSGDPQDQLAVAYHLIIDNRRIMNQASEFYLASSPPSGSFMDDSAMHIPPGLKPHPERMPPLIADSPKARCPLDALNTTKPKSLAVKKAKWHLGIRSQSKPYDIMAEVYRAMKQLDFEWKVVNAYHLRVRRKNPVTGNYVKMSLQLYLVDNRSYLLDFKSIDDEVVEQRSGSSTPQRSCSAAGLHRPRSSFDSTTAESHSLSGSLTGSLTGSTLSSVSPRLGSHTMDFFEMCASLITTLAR
Compound,inhibition [1],inhibition [2],inhibition [3],inhibition [4],inhibition [5],inhibition [6],inhibition [7],inhibition [8],inhibition [9],inhibition [10]
Fc1ccc(-c2ncn(C3CCNCC3)c2-c2ccnc(Oc3ccccc3)n2)cc1,-1.95%,-1.26%,2.38%,-0.19%,-0.55%,0.01%,2.57%,-1.05%,0.14%,-0.23%
COc1cccc(COc2cc(-n3cnc4ccccc43)sc2C(N)=O)c1,1.39%,-2.73%,8.04%,-0.43%,5.63%,0.26%,4.17%,0.91%,0.38%,0.37%
CCn1c(-c2nonc2N)nc2c(C#CC(C)(C)O)ncc(OC[C@@H]3CCCN3)c21,4.25%,6.58%,34.4%,-0.75%,1.83%,0.98%,1.11%,0.27%,0.84%,1.28%
COc1cccc(-n2ncc3c(N/N=C/c4ccncc4)ncnc32)c1,7.87%,16.1%,54.6%,11.2%,52.5%,18.6%,60.1%,0.07%,2.43%,4.53%
Cc1cc(-c2ccco2)cc(C)c1/C=C/c1cncc(-c2nn[nH]n2)c1,2.58%,-1.33%,-1.37%,-0.09%,1.13%,0.76%,0.62%,0.45%,-0.49%,1.37%
Nc1nonc1-c1nc2cnccc2n1C1CCCCC1,3.46%,0.83%,6.7%,-0.55%,4.25%,0.61%,6.14%,0.69%,1.22%,-2.67%
NC(=O)c1sc(-n2cnc3cc(C(F)(F)F)ccc32)cc1OCc1ccccc1Br,4.05%,-0.04%,2.91%,1.16%,3.25%,2.43%,8.5%,0.11%,1.53%,2.4%
COc1cc2c(cc1Nc1nc(Nc3ccsc3C(N)=O)c3cc[nH]c3n1)N(C(=O)CN(C)C)CCC2,2.09%,1.84%,1.85%,0.07%,1.57%,0.73%,-0.28%,,,-4.48%
CCn1c(-c2nonc2N)nc2c(C#CCN)ncc(OCCCN)c21,2.16%,6.71%,10.4%,4.54%,10.3%,7.19%,12.2%,-0.21%,-0.05%,-2.48%
CCn1c(-c2nonc2N)nc2c(C#CC(C)(C)O)nc(O[C@@H](CN)c3ccccc3)cc21,68.1%,24.4%,69.6%,6.66%,38.4%,13.7%,58.8%,13.2%,29.4%,-1.19%
COc1cc(C=NNc2ncnc3c2cnn3Cc2ccccc2)ccc1O,-3.45%,7.72%,27.6%,-0.74%,1.48%,0.53%,2.95%,0.1%,0.78%,-5%
CCn1c(-c2nonc2N)nc2c(C#CC(C)(C)O)ncc(OCC3CCNCC3)c21,16.1%,6.78%,37.2%,0.32%,6.72%,2.53%,10.8%,-0.03%,0.97%,3.5%
NS(=O)(=O)c1ccc(N/C=C2\C(=O)Nc3ccc4ncsc4c32)cc1,42.8%,59.2%,69.1%,17.6%,53.1%,33%,62.4%,0.05%,0.92%,2.56%
NS(=O)(=O)c1ccc(-c2ccc3c(NC(=O)C4CC4)n[nH]c3c2)cc1,5.62%,3.06%,8.32%,3.64%,6.53%,4.08%,7.2%,-1.85%,0.84%,3.17%

# — ChEMBL document CHEMBL1961873, “Compounds: GSK PKIS; Assays: Nanosyn kinase panel” (2012)
